Experimental findings from PubChem BioAssay AID1566 (Sanford-Burnham Center for Chemical Genomics, 2009) are described below.

About 1,800 (0.62%) of roughly 290,000 compounds were called active. Rule as the data show it: active = inhibition above about 50%; inactive = the rest. What follows is part of a selection rich in actives, with near analogues and random picks from the rest.

A short description of the test: NOD2 signaling inhibitors, cell-based, luminescence, uHTS, HEK293 (AID 1566). The settings on record: HEK293 NOD2/NF-kB luciferase reporter, at 4 µM, active compounds read high. In general terms: Reporter assays use an easily measured gene product as a stand-in for the process of interest.
Consider `COc1ccc(N=Cc2cc(Cc3ccccc3Cl)cc([N+](=O)[O-])c2O)cc1OC`, for which the inhibition (in general, the drop in the measured response relative to a control, in per cent) is -10.2% (inactive).

Consider `Cc1nc2ccccc2c(=O)n1N`, for which the inhibition was -3.2% (inactive).

As for `COc1ccccc1C(=O)Nc1ccc(C(=O)Nc2ccccc2C(=O)O)cc1`, the inhibition was 59.6% (active).

Turning to `COc1ccc(Cc2nnc(SCc3ccc([N+](=O)[O-])cc3)o2)cc1`, the inhibition was 56.9% (active).

For the molecule `Cc1oc(-c2ccc3c(c2)OCCO3)cc1C(=O)NCC(=O)O`, the inhibition was 18% (inactive).

As for `COc1ccc(C(=O)c2cnc3ccccc3c2-c2ccccc2)cc1`, the inhibition was 29.3% (inactive).

Take `CCOC(=O)N1CCN(C(=O)c2ccccc2NC(=O)c2ccc(C(C)(C)C)cc2)CC1`: the inhibition was 4.9% (inactive).

Regarding `Cc1cccc(NC(=O)N2CCC(C(=O)c3ccc(F)cc3)CC2)c1`, the inhibition was -7.7% (inactive).

Turning to `CC(C)C(NC(=O)C(NC(=O)C1O[C@@H]2OC(C)(C)O[C@@H]2[C@H]2OC(C)(C)O[C@@H]12)C(C)C)C(=O)O` (stereo not given in full), the inhibition was 20% (inactive).

Take `Cc1ccc(S(=O)(=O)N(CC(=O)NCCSCc2ccco2)c2ccc(F)cc2)cc1`: the inhibition was -2.2% (inactive).

On to `COc1ccc(CC(=O)Nc2ccc3c(c2)CCC3)cc1OC`, for which the inhibition is 53.3% (active).

As for `NS(=O)(=O)c1ccc(CCNc2ncnc3sccc23)cc1`, the inhibition was 34.1% (inactive).

As to `C=CCn1c(-c2cccn(Cc3ccccc3)c2=O)n[nH]c1=S`, the inhibition was 15.3% (inactive).

As for `O=C(Nc1nncs1)C1COc2ccccc2O1` (stereo not given), the inhibition was -9% (inactive).

Consider `Cc1csc(NC(=O)c2c(O)c3c(n(CC(C)C)c2=O)CCCC3)n1`, for which the inhibition was 23.7% (inactive).

On to `Cc1c(NC(=O)NCc2ccccc2)c(=O)n(-c2ccccc2)n1C`, for which the inhibition is -6.6% (inactive).

For the molecule `COCCCN=C1NN=C(c2cc(C)n(-c3ccccc3F)c2C)CS1`, the inhibition is -10.1% (inactive).

As for `O=C(NCCNc1ccnc2cc(Cl)ccc12)c1ccccc1F`, the inhibition was 54.8% (active).

For `COc1cc(CN2CCC(Cc3ccccc3)CC2)cc([N+](=O)[O-])c1O`, the inhibition was -1.9% (inactive).

Regarding `COc1ccc(/C=C/c2c(-c3ccc(OC)cc3)oc3ccc(-c4ccc(OC)cc4)cc23)cc1`, the inhibition is 4.5% (inactive).

As to `CCOC(=O)C1=NN(c2ccccc2)C2C(=O)N(c3ccccc3OC)C(=O)C12` (stereo not given), the inhibition is 21.2% (inactive).

Turning to `COc1cc(C(=O)N(c2ccc(C)c(C)c2)C2C=CS(=O)(=O)C2)cc(OC)c1OC` (stereo not given), the inhibition was -4.9% (inactive).

In the case of `CC1(CC(=O)N/N=C/c2ccc(-c3ccc(C(=O)O)cc3)o2)OCCO1`, the inhibition is 17.9% (inactive).

Turning to `O=C(CN1CCN(S(=O)(=O)c2ccc(Cl)cc2)CC1)NC1CCCC1`, the inhibition is -2.2% (inactive).

Turning to `O=C(CN1CCCCCCC1)N/N=C/c1ccc([N+](=O)[O-])o1`, the inhibition is 67.4% (active).

Turning to `CCCCCC(C)NC(=O)c1ccoc1C` (stereo not given), the inhibition was 12.6% (inactive).

As to `Cc1cc(C)nc(SCC(=O)Nc2ccnc3ccccc23)n1`, the inhibition was 50.5% (active).

As to `COc1ccc(COC(=O)C2=C(C)NC(=O)NC2c2ccc(F)cc2)cc1` (stereo not given), the inhibition was 50.5% (active).

With `N#C/C(=C\Nc1ccc(F)c(Cl)c1)S(=O)(=O)c1ccccn1`, the inhibition is 0.9% (inactive).

On to `Cc1ccc(OCC(=O)c2cc(C)n(C)c2C)c([N+](=O)[O-])n1`, for which the inhibition is 32.9% (inactive).

With `CCOc1ccc(OCc2ccc(C(=O)N/N=C(\C)c3ccccn3)cc2)cc1`, the inhibition is 76.9% (active).

In the case of `Cc1nc(N2CCN(c3ccccn3)CC2)c2c(C)c(C(=O)Nc3c(F)cc(F)cc3Br)sc2n1`, the inhibition is 33.9% (inactive).

Consider `COc1ccc(CN(C)S(=O)(=O)c2nnc(NC(=O)c3cccc(F)c3)s2)cc1OC`, for which the inhibition is 44.4% (inactive).

Take `CC(=O)/C(=C/c1ccc(N(C)C)cc1)C(=O)c1ccccc1`: the inhibition is -7.8% (inactive).

Regarding `CCOc1cccc(/C=N/NC(=S)Nc2ccccc2[N+](=O)[O-])c1O`, the inhibition was 64.7% (active).

For the molecule `C=CCOc1ccc(/C=C2\C(=N)N3N=C(S(=O)(=O)CC)SC3=NC2=O)cc1OC`, the inhibition was 28.5% (inactive).

For the molecule `CCOC(=O)Cc1c(C)nc(-c2ccccc2)[nH]c1=O`, the inhibition was -6.7% (inactive).

With `O=C(O)c1ccc(N/N=C/c2ccc3c(c2)OCO3)cc1`, the inhibition was 66.8% (active).

For the molecule `COC(=O)C(C)Oc1ccc(-c2nccc(-c3cccs3)n2)cc1` (stereo not given), the inhibition was -13.1% (inactive).

With `CCc1ccc(NC(=O)CC2C(=O)N(c3ccc(C)cc3)C(=O)N2C2CC2)cc1` (stereo not given), the inhibition was -17.1% (inactive).

`C=C1CCC[C@]2(C)C[C@H]3OC(=O)C(CNC(C)(CO)CO)[C@H]3CC12` (stereo not given in full): the inhibition was 3.4% (inactive).

In the case of `COc1ccc([N+](=O)[O-])c(S(=O)(=O)c2ccccc2)n1`, the inhibition was 29% (inactive).

As for `S=C(NCc1ccccc1)NN1CCOCC1`, the inhibition was 1.7% (inactive).

In the case of `CC(C)C(c1nnnn1C1CCCCC1)N1CCOCC1` (stereo not given), the inhibition is 0.1% (inactive).

Consider `COc1cc(/C=N/N2CCN(Cc3ccc(C)cc3)CC2)cc(OC)c1O`, for which the inhibition was 2.5% (inactive).

With `Nc1cc(S(=O)(=O)O)cc([N+](=O)[O-])c1O`, the inhibition is 8.2% (inactive).

Regarding `COc1ccc(S(=O)(=O)N2CCN(C3CCCC(C)C3)CC2)cc1` (stereo not given), the inhibition is -12.3% (inactive).

As for `COc1ccc(N/C(N)=N/c2nc(CSc3nnc(C)s3)cc(=O)[nH]2)cc1`, the inhibition was -37.9% (inactive).

Turning to `CCOC(=O)c1cccc(NC(=O)c2cc3ccccc3o2)c1`, the inhibition is -97.4% (inactive).

Regarding `COc1cccc(/C=N/Nc2ccc(S(=O)(=O)O)cc2)c1O`, the inhibition is 15.4% (inactive).

For the molecule `CCN(CC)CCNC(=O)c1ccc(NC(=O)Nc2cccc3ccccc23)cc1`, the inhibition is -10.7% (inactive).

With `O=c1c(Cl)c(N2CCOCC2)cnn1-c1nc2ccccc2[nH]1`, the inhibition was -110% (inactive).

With `CC(=O)N/C(N)=N/c1nc2cc(C)ccc2o1`, the inhibition was -93.3% (inactive).

With `O=C(NNc1ccc(F)cc1)c1c(F)cccc1Cl`, the inhibition was -2.7% (inactive).

Regarding `COc1ccc(-c2cc(=O)oc3cc(OCC(=O)N4C[C@H]5C[C@@H](C4)c4cccc(=O)n4C5)ccc23)cc1`, the inhibition was 3.1% (inactive).

Take `Cc1ccc(C)c(Sc2ccc(NC(=O)CCl)cc2)c1`: the inhibition was -19.5% (inactive).

`O=C(/C=C/c1ccccc1)NC(=S)Nc1ccccc1O`: the inhibition was 0.9% (inactive).

As for `O=C(N/N=C/c1cccc(O)c1)c1ccc(COc2ccc3c(c2)CCC3)o1`, the inhibition is -30.7% (inactive).

In the case of `COc1cccc(-c2cc(C(F)(F)F)n3ncc(C(=O)N4CCc5ccccc5C4)c3n2)c1`, the inhibition is 17.4% (inactive).

`O=[N+]([O-])c1ccc(N2CCN(c3ccc(Cl)nn3)CC2)c(Cl)c1`: the inhibition is -52.2% (inactive).
